Counter-ions that a name gives are not always drawn. Unmarked numbers belong to inactive results.
Each molecule was assayed on NCI-H1688 (assay: inhibition of cell viability relative to untreated control (fraction); higher = stronger growth inhibition, active = 0.5 or more). Settings: 30 µM; 24 h.
How it was run: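 After seeding at 3 × 10^3 cells/well in 96-well plates and a 24 h wait, NCI-H1688 small cell lung cancer cells received a natural compound library (TargetMol) at 30 µM for 24 h, kept at 37°C with 5% CO2. Triplicate readings of Cell Counting Kit-8 absorbance at 450 nm measured viability. Each value is the inhibition of cell viability as a fraction, derived from viability normalised to untreated cells.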

Compared with `Nc1ncnc2c1ncn2C1CC(O)C(CO)O1` (stereo not drawn) [2'-Deoxyadenosine monohydrate], `Nc1ncnc2c1ncn2[C@@H]1O[C@H](CO)C[C@H]1O` [Cordycepin] is lower in “inhibition of cell viability” value: -0.0483 for the first, -0.154 for the second.

First: OC[C@H]1O[C@@H](O[C@@H]2[C@@H](CO)OC(O)(CO)[C@H]2O)[C@H](O)[C@@H](O)[C@H]1O (mixture of isomers) [Lactulose]
Second: OC[C@H]1O[C@H](O[C@]2(CCl)O[C@H](CCl)[C@@H](O)[C@@H]2O)[C@H](O)[C@@H](O)[C@H]1Cl [Sucralose]
The “inhibition of cell viability” value of the first is higher: 0.135 for the first, 0.0847 for the second.

Going from `Nc1ncnc2c1ncn2[C@@H]1O[C@H](COP(=O)(O)OP(=O)(O)OP(=O)(O)O)[C@@H](O)[C@H]1O` [Adenosine disodium triphosphate] to `COC(=O)C1=CO[C@@H](O[C@@H]2O[C@H](CO)[C@@H](O)[C@H](O)[C@H]2O)[C@@H]2[C@@H](C)[C@@H](O)C[C@H]12` [Loganin], the “inhibition of cell viability” value rises from 0.0565 to 0.0696.

First: Nc1nc(=O)c2nc(CNc3ccc(C(=O)N[C@@H](CCC(=O)O)C(=O)O)cc3)cnc2[nH]1 [Folic acid]
Second: Cc1cc2nc3c(=O)[nH]c(=O)nc-3n(C[C@H](O)[C@H](O)[C@H](O)CO)c2cc1C [Riboflavin]
The “inhibition of cell viability” value of the first is lower: -0.206 for the first, 0.284 for the second.

First: O=C1c2cccc(O)c2C(=O)c2c(O)cc(CO)cc21 [Aloe-emodin]
Second: COc1ccc([C@@H]2CC(=O)c3c(O)cc(O)cc3O2)cc1O [Hesperetin]
The “inhibition of cell viability” value of the first is higher: 0.373 for the first, -0.0748 for the second.

Compared with `CC12CCC(CC1=O)C2(C)C` [D-Camphor], `CC1(C)CC[C@]2(C(=O)O)CC[C@]3(C)C(=CC[C@@H]4[C@@]5(C)CCC(=O)C(C)(C)[C@@H]5CC[C@]43C)[C@@H]2C1` [Oleanonic Acid] is higher in “inhibition of cell viability” value: 0.123 for the first, 0.342 for the second.

Compared with `O=C(O)C(O)Cc1ccc(O)c(O)c1` (stereo not drawn) [Sodium Danshensu], `O=C(O)[C@H](O)Cc1ccc(O)c(O)c1` [Danshensu] is higher in “inhibition of cell viability” value: -0.0463 for the first, 0.318 for the second.

First: Cc1nc(C)c(C)nc1C [Tetramethylpyrazine]
Second: Cc1ncc(CO)c(CO)c1O [Pyridoxine]
The “inhibition of cell viability” value of the first is higher: 0.202 for the first, 0.0231 for the second.

Compared with `C[C@@H]1CCCCCCCCCCCCC(=O)C1` [Muscone], `CC(=O)O[C@]1(C(C)=O)CC[C@H]2[C@@H]3C[C@H](C)C4=CC(=O)CC[C@]4(C)[C@H]3CC[C@@]21C` [Farlutin] is higher in “inhibition of cell viability” value: -0.148 for the first, 0.01 for the second.

First: COc1cc2ccc(=O)oc2cc1OC [Scoparone]
Second: COc1ccc(-c2cc(=O)c3c(O)cc(O)cc3o2)cc1O [Diosmetin]
The “inhibition of cell viability” value of the first is lower: -0.0332 for the first, 0.314 for the second.

First: CC(=O)c1c(O)cc(O)cc1O [Phloracetophenone]
Second: Oc1cc(O)c2c(c1)O[C@H](c1ccc(O)c(O)c1)[C@@H](O)C2 [(+)-Catechin Hydrate]
The “inhibition of cell viability” value of the first is lower: 0.00993 for the first, 0.159 for the second.

Compared with `C[C@@]12C[C@@]3(O)O[C@@H](O1)[C@]1(COC(=O)c4ccccc4)[C@H]3C[C@@]12O[C@@H]1O[C@H](CO)[C@@H](O)[C@H](O)[C@H]1O` [Paeoniflorin], `OC[C@H]1OC(O)[C@@H](O)[C@@H](O)[C@@H]1O` (stereo partly drawn) [Mannose] is lower in “inhibition of cell viability” value: 0.068 for the first, 0.0629 for the second.

Going from `C[C@H](CCC(=O)O)[C@H]1CC[C@H]2[C@@H]3CC[C@@H]4C[C@H](O)CC[C@]4(C)[C@H]3C[C@H](O)[C@]12C` [Deoxycholic acid] to `C[C@H](CCC(=O)NCCS(=O)(=O)O)[C@H]1CC[C@H]2[C@@H]3[C@H](O)C[C@@H]4C[C@H](O)CC[C@]4(C)[C@H]3C[C@H](O)[C@]12C` [Taurocholic acid sodium salt hydrate], the “inhibition of cell viability” value rises from -0.113 to -0.0242.

First: NCCCS(=O)(=O)O [Homotaurine]
Second: Cn1c(=O)c2c(ncn2CC(=O)O)n(C)c1=O [Theophylline-7-acetic acid]
The “inhibition of cell viability” value of the first is higher: 0.357 for the first, -0.159 for the second.

First: C[C@H]1O[C@H](O[C@H]2[C@H](O)[C@@H](O)[C@@H](O[C@H]3[C@H](O)[C@@H](O)C(O)O[C@@H]3CO)O[C@@H]2CO)[C@H](O)[C@@H](O)[C@@H]1N[C@H]1C=C(CO)[C@@H](O)[C@H](O)[C@H]1O (stereo partly drawn) [Acarbose]
Second: NC[C@H]1O[C@H](O[C@H]2[C@H](O)[C@@H](O[C@H]3O[C@H](CO)[C@@H](O)[C@H](N)[C@H]3O)[C@H](N)C[C@@H]2N)[C@H](N)C[C@@H]1O [Tobramycin]
The “inhibition of cell viability” value of the first is lower: -0.208 for the first, -0.0866 for the second.

First: CC(C)(O)CC[C@@H](O)[C@](C)(O)[C@H]1CC[C@@]2(O)C3=CC(=O)[C@@H]4C[C@@H](O)[C@@H](O)C[C@]4(C)[C@H]3CC[C@]12C [Ecdysterone]
Second: O=C(O)[C@H]1O[C@@H](Oc2cc3oc(-c4ccc(O)cc4)cc(=O)c3c(O)c2O)[C@H](O)[C@@H](O)[C@@H]1O [Scutellarin]
The “inhibition of cell viability” value of the first is higher: -0.0294 for the first, -0.14 for the second.

First: Oc1cc(O)c2c(c1)O[C@H](c1ccc(O)c(O)c1)[C@H](O)C2 [Epicatechin]
Second: COc1cc(C2Oc3cc([C@H]4Oc5cc(O)cc(O)c5C(=O)[C@@H]4O)ccc3OC2CO)ccc1O (stereo partly drawn) [Silibinin]
The “inhibition of cell viability” value of the first is higher: 0.0727 for the first, 0.0271 for the second.

With `C=C(NC(=O)C(=C)NC(=O)c1csc(C2=N[C@@H]3c4csc(n4)[C@H]4NC(=O)c5csc(n5)[C@H]([C@](C)(O)[C@@H](C)O)NC(=O)[C@H]5CSC(=N5)/C(=C/C)NC(=O)[C@H]([C@@H](C)O)NC(=O)c5csc(n5)[C@]3(CC2)NC(=O)[C@H](C)NC(=O)C(=C)NC(=O)[C@H](C)NC(=O)[C@H]([C@@H](C)CC)N[C@@H]2C=Cc3c([C@H](C)O)cc(nc3[C@H]2O)C(=O)O[C@@H]4C)n1)C(N)=O` [Thiostrepton] the “inhibition of cell viability” value was 0.943 (active).
For `O=c1cc(-c2ccc(O)c(O)c2)oc2cc(O)cc(O)c12` [Luteolin], the “inhibition of cell viability” value was 0.794 (active).
In the case of `COc1c(O)cc2oc3cc(O)c(CC=C(C)C)c(O)c3c(=O)c2c1CC=C(C)C` [Mangostin], the “inhibition of cell viability” value is reported as 1 (active).
With `CN1c2ccccc2C(=O)N2CCc3c([nH]c4ccccc34)C21` (stereo in doubt) [Evodiamine] the “inhibition of cell viability” value was 0.848 (active).

Reference: the supplement of paper PMC11634586
